Drawing on PubChem BioAssay (EPA / NIEHS), this text covers outcome and AC50 for nine compounds.

Assay [1] has as its target human Matrix Metalloproteinase-3 (MMP3), MMP3 (gene 4314) (UniProt P08254). As to the kind of experiment: NVS_ENZ_hMMP3: NovaScreen (NVS) Enzymatic Assay for human Matrix Metalloproteinase-3 (MMP3) (AID 2283185). The method in brief: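 Fluorescent substrate turnover by recombinant MMP3 read after 1 h, signal loss scored against DMSO. Compounds first run in duplicate at 25 uM single dose, then actives confirmed by concentration series.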

Assay [2] concerns the target human NIMA (Never In Mitosis Gene A)-Related Kinase 2 (NEK2), NEK2 (gene 4751) (UniProt P51955). As to the kind of experiment: NVS_ENZ_hNEK2: NovaScreen (NVS) Enzymatic Assay for human NIMA (Never In Mitosis Gene A)-Related Kinase 2 (NEK2) (AID 2283188). The procedure: NVS_ENZ_hNEK2 is a biochemical, single-readout assay that uses extracted gene-proteins in a cell-free assay. Measurements were taken 1 hour after chemical dosing in a 384-well plate.NVS_ENZ_hNEK2 is one of one assay component(s) measured or calculated from the NVS_ENZ_hNEK2 assay. It is designed to make measurements of enzyme activity, a form of enzyme reporter, as detected with fluorescence intensity signals by Fluorescence and electrophoretic mobility shift technology.Data from the assay component NVS_ENZ_hNEK2 was analyzed into 1 assay endpoint. This assay endpoint, NVS_ENZ_hNEK2, was analyzed in the positive analysis fitting direction relative to DMSO as the negative control and baseline of activity. Using a type of enzyme reporter, loss-of-signal activity can be used to understand changes in the enzymatic activity as they relate to the gene NEK2. Furthermore, this assay endpoint can be referred to as a primary readout, because this assay has produced multiple assay endpoints where this one serves a enzymatic activity function. To generalize the intended target to other relatable targets, this assay endpoint is annotated to the kinase intended target family, where the subfamily is serine/threonine kinase. […]

Assay [3] deals with human Phosphoinositide 3-kinase alpha (PI3Ka), PIK3CA (gene 5290) (UniProt P42336). Briefly: NVS_ENZ_hPI3Ka: NovaScreen (NVS) Enzymatic Assay for human Phosphoinositide 3-kinase alpha (PI3Ka) (AID 2283196). Put shortly:
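Duplicate single-point screen (25 uM), then singleton dose-response (max 50 uM) for compounds meeting the threshold. Cell-free kinase reaction, 1 h; fluorescent mobility-shift readout.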

The target in assay [4] is PPP2CA (gene 5515) (UniProt P67775). Briefly: NVS_ENZ_hPPP2CA: NovaScreen (NVS) Enzymatic Assay for human Protein Phosphatase 2 Aatalytic subunit Alpha (PPP2CA) (AID 2283199). The procedure: (§1) NVS_ENZ_hPPP2CA is a biochemical, single-readout assay that uses extracted gene-proteins in a cell-free assay. Measurements were taken 1.33 hours after chemical dosing in a 384-well plate.NVS_ENZ_hPPP2CA is one of one assay component(s) measured or calculated from the NVS_ENZ_hPPP2CA assay. It is designed to make measurements of enzyme activity, a form of enzyme reporter, as detected with fluorescence intensity signals by Fluorescence and electrophoretic mobility shift technology.Data from the assay component NVS_ENZ_hPPP2CA was analyzed into 1 assay endpoint. This assay endpoint, NVS_ENZ_hPPP2CA, was analyzed in the positive analysis fitting direction relative to DMSO as the negative control and baseline of activity. Using a type of enzyme reporter, loss-of-signal activity can be used to understand changes in the enzymatic activity as they relate to the gene PPP2CA. Furthermore, this assay endpoint can be referred to as a primary readout, because this assay has produced multiple assay endpoints where this one serves a enzymatic activity function. To generalize the intended target to other relatable targets, this assay endpoint is annotated to the phosphatase intended target family, where the subfamily is serine/threonine phosphatase. […]

Assay [5] addresses Tyrosine-protein phosphatase non-receptor type 11 (Homo sapiens) (UniProt Q06124). Briefly: NVS_ENZ_hPTPN11: NovaScreen (NVS) Enzymatic Assay for human Protein Tyrosine Phosphatase Non-receptor Type 11 (PTPN11) (AID 2283202). The procedure:
as §1, with “NVS_ENZ_hPTPN11” for “NVS_ENZ_hPPP2CA”, “0.5 hour” for “1.33 hours”, “plate.NVS_ENZ_hPTPN11” for “plate.NVS_ENZ_hPPP2CA”, “NVS_ENZ_hPTPN11,” for “NVS_ENZ_hPPP2CA,”, “PTPN11.” for “PPP2CA.”, “non-receptor tyrosine” for “serine/threonine”

The target in assay [6] is Tyrosine-protein phosphatase non-receptor type 12 (Homo sapiens) (UniProt Q05209). As to the kind of experiment: NVS_ENZ_hPTPN12: NovaScreen (NVS) Enzymatic Assay for human Protein Tyrosine Phosphatase Non-receptor Type 12 (PTPN12) (AID 2283204). Put shortly:
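Single-concentration duplicates (25 uM) preceded singleton concentration-response up to 50 uM for chemicals passing threshold. Cell-free recombinant PTPN12 activity was read 1.33 h after dosing via fluorescence after mobility-shift separation; loss of signal versus DMSO.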

The target of assay [7] is Tyrosine-protein phosphatase non-receptor type 13 (Homo sapiens) (UniProt Q12923). Briefly: NVS_ENZ_hPTPN13: NovaScreen (NVS) Enzymatic Assay for human Protein Tyrosine Phosphatase Non-receptor Type 13 (PTPN13) (AID 2283205). The method in brief: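 Screened first at a single 25 uM in duplicate; compounds passing the threshold (e.g. 30% inhibition) were rerun in concentration series, top 50 uM. Recombinant enzyme, fluorescent substrate, mobility-shift separation, 0.5 h read. Data fitted as inhibition relative to DMSO.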

Assay [8] concerns the target human Protein Tyrosine Phosphatase Non-receptor Type 4 (PTPN4), PTPN4 (gene 5775) (UniProt P29074). Briefly: NVS_ENZ_hPTPN4: NovaScreen (NVS) Enzymatic Assay for human Protein Tyrosine Phosphatase Non-receptor Type 4 (PTPN4) (AID 2283208). The method in brief:
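Screened in duplicate at 25 uM, with hits then titrated to a top concentration of 50 uM. Recombinant Sf9-derived PTPN4 turnover was read by fluorescence with electrophoretic separation, 1.33 h after compound addition. DMSO served as baseline.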

Assay [9] addresses human Protein Tyrosine Phosphatase Non-receptor Type 9 (PTPN9), PTPN9 (gene 5780) (UniProt P43378). Briefly: NVS_ENZ_hPTPN9: NovaScreen (NVS) Enzymatic Assay for human Protein Tyrosine Phosphatase Non-receptor Type 9 (PTPN9) (AID 2283209). The protocol: as §1, with “NVS_ENZ_hPTPN9” for “NVS_ENZ_hPPP2CA”, “gene-proteins from SF9” for “gene-proteins”, “plate.NVS_ENZ_hPTPN9” for “plate.NVS_ENZ_hPPP2CA”, “NVS_ENZ_hPTPN9,” for “NVS_ENZ_hPPP2CA,”, “PTPN9.” for “PPP2CA.”, “non-receptor tyrosine” for “serine/threonine”

As usually defined, the AC50 is the concentration giving half of the maximal activity seen.

Records with an inconclusive call do not appear. Calls of active or inactive are those of the source. How the source made its calls: active means hit-call score of the fitted dose curve at least 0.9, where 1 is the maximum; inconclusive means response in the unintended direction; inactive means score below 0.9.

Chain of Tyrosine-protein phosphatase non-receptor type 12 (Homo sapiens) (Q05209 whole entry, looked up): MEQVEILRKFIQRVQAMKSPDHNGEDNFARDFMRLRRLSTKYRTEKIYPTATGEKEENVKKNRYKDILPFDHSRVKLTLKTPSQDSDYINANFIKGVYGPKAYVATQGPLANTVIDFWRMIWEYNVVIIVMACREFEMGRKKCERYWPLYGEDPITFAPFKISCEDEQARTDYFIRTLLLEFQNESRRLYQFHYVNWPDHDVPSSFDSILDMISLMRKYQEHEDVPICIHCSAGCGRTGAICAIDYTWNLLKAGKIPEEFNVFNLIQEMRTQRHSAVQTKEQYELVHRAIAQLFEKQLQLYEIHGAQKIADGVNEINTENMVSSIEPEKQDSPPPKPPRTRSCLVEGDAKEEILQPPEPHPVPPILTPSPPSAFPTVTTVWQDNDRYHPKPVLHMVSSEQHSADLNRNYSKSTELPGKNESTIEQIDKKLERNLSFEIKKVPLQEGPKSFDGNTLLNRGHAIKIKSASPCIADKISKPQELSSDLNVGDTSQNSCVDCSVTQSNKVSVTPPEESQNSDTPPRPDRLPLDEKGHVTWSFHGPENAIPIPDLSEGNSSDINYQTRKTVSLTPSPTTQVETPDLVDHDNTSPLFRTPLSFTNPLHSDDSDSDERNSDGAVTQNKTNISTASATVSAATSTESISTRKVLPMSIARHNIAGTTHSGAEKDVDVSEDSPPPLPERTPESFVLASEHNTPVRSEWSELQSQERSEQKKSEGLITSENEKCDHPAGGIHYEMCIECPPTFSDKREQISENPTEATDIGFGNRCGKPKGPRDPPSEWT
Chain of human NIMA (Never In Mitosis Gene A)-Related Kinase 2 (NEK2), NEK2 (gene 4751) (P51955 whole entry, looked up): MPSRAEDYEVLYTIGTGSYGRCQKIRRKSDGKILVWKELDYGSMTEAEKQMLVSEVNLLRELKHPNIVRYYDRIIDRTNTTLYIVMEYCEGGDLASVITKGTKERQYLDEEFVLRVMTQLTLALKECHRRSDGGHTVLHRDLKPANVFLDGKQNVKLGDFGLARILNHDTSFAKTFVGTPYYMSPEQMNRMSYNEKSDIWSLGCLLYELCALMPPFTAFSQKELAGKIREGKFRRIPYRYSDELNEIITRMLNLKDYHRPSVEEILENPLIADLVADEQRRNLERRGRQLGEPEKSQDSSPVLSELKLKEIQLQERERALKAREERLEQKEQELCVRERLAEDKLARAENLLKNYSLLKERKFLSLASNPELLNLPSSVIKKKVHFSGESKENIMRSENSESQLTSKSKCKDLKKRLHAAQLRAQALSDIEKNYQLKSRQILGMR
Chain of human Protein Tyrosine Phosphatase Non-receptor Type 9 (PTPN9), PTPN9 (gene 5780) (P43378 whole entry, looked up): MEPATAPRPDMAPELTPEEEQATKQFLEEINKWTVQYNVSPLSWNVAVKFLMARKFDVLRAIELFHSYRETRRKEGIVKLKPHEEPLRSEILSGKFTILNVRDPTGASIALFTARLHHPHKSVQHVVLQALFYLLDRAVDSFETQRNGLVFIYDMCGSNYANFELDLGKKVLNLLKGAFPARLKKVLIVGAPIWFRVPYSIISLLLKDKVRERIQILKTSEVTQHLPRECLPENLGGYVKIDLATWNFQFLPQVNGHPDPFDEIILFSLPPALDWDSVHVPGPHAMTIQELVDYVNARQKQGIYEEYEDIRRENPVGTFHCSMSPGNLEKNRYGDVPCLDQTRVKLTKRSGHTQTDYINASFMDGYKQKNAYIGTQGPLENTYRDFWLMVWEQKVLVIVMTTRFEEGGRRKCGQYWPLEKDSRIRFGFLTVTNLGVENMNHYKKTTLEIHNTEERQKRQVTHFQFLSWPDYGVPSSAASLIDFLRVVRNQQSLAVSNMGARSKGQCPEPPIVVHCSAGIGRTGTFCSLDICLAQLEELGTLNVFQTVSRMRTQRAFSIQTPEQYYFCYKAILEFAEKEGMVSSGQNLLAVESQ
Chain of Tyrosine-protein phosphatase non-receptor type 13 (Homo sapiens) (Q12923 whole entry, looked up): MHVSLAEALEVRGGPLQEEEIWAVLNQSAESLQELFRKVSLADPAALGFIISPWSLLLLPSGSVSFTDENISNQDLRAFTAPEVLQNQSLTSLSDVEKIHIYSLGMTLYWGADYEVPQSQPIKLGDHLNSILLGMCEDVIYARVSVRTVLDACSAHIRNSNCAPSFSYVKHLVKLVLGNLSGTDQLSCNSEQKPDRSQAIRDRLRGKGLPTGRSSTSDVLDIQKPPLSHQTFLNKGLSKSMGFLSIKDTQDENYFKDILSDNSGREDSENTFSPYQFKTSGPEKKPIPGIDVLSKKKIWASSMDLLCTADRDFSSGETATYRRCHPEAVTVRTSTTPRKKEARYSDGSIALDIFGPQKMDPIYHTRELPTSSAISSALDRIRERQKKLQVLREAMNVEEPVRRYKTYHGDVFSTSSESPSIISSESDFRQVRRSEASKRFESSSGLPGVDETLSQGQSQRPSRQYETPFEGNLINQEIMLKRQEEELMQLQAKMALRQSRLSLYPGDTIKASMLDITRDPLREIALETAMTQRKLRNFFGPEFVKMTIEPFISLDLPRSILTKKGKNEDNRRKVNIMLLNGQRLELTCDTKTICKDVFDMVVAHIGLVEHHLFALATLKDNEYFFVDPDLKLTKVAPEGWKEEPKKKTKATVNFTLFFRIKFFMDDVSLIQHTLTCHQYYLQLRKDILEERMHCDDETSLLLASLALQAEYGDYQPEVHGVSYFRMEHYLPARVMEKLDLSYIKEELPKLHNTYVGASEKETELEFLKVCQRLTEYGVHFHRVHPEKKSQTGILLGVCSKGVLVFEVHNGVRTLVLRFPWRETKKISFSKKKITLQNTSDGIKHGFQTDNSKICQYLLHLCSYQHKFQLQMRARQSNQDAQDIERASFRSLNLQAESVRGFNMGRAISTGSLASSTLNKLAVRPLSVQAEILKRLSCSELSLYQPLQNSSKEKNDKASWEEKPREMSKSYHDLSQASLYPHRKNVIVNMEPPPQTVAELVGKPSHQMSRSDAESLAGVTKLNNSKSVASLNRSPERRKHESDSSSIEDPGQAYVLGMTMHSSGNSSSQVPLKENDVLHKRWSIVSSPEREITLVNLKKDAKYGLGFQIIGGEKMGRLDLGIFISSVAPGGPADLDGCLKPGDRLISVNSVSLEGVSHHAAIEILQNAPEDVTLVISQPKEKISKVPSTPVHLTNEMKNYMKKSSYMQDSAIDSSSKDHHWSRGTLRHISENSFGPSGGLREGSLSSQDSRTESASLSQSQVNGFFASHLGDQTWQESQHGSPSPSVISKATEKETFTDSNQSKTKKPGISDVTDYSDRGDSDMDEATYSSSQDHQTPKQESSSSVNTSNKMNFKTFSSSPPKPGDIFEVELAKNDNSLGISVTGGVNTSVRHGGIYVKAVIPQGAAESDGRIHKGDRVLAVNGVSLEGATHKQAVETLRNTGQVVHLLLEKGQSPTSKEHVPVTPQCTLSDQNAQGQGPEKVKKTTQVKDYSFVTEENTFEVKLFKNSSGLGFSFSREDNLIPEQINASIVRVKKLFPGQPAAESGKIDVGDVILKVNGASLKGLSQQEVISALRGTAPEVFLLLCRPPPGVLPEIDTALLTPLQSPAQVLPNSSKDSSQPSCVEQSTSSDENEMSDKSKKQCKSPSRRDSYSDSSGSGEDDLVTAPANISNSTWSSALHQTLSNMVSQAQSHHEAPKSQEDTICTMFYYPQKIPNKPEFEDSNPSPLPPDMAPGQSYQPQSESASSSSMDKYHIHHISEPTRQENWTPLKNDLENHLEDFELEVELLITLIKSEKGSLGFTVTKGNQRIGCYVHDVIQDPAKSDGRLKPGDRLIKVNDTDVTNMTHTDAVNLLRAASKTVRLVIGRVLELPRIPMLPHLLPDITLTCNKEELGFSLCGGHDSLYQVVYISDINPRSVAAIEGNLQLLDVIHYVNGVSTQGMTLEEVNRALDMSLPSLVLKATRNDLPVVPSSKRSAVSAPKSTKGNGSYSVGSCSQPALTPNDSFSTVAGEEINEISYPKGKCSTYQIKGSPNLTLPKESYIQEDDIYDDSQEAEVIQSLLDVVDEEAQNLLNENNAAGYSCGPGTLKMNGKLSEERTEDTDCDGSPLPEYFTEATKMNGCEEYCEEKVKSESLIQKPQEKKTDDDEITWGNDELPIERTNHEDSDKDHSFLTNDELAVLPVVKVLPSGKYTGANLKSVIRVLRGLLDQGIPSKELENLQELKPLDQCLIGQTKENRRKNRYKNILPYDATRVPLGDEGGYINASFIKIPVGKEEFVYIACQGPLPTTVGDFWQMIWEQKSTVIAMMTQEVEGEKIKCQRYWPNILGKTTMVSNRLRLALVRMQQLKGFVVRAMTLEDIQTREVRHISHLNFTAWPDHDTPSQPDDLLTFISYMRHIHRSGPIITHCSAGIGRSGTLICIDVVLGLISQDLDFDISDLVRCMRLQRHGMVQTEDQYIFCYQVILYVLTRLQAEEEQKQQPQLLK
Chain of PPP2CA (gene 5515) (P67775 whole entry, looked up): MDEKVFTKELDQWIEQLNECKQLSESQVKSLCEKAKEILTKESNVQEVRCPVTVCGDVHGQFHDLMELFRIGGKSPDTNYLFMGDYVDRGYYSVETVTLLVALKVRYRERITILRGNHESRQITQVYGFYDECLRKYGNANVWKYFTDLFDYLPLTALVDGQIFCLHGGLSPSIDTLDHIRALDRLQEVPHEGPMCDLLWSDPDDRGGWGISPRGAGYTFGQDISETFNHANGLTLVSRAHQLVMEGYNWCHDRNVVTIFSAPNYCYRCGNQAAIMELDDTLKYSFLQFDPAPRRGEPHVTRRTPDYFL
Chain of human Matrix Metalloproteinase-3 (MMP3), MMP3 (gene 4314) (P08254 whole entry, looked up): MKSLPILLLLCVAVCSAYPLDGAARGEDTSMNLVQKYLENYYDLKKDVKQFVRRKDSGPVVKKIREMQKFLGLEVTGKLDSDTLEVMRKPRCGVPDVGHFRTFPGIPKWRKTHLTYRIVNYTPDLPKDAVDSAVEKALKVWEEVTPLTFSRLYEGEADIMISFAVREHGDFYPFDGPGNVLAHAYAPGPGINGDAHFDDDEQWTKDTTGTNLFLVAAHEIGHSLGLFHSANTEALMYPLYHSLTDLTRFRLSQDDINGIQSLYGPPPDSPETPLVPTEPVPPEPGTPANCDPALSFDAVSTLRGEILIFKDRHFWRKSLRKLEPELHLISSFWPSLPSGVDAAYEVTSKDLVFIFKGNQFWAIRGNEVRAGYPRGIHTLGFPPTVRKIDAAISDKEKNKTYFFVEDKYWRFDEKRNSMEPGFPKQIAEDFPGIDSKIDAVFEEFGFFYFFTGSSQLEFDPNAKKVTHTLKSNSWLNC

As to `COC(=O)c1c(C(F)F)nc(C(F)(F)F)c(C2=NCCS2)c1CC(C)C`, the result in assay [1] was inactive.

As for `Cn1c(-c2ccccc2)cc(-c2ccccc2)[n+]1C`, the compound was classed as inactive in [2].

As to `COC(=O)N(C(=O)N1CO[C@@]2(C(=O)OC)Cc3cc(Cl)ccc3C2=N1)c1ccc(OC(F)(F)F)cc1`, in assay [2], the call was inactive.

Consider `O=C(O)c1c(Cl)ccc2cc(Cl)cnc12`, for which, in [3], the result was inactive.

Take `N#CN=C1SCCN1Cc1ccc(Cl)nc1`: the result in assay [4] was inactive.

As to `CC(C)N1C(=O)c2ccccc2NS1(=O)=O`, the compound was called inactive in assay [5].

Take `CC(C)=CC1C(C(=O)OCc2coc(Cc3ccccc3)c2)C1(C)C` (configuration not stated): the call in assay [6] was inactive.

For `CCCC(=NOCC)C1=C(O)CC(CC(C)SCC)CC1=O` (configuration not stated), the compound was classed as inactive in assay [6] and in assay [7]. For the same compound, the AC50 is 17.9 µM (active) in assay [8] and 42.2 µM (active) in assay [9].

In the case of `O=C1C2CC=CCC2C(=O)N1SC(Cl)(Cl)Cl` (configuration not stated), the compound was called inactive in assay [9].
